Screens from PubChem BioAssay.
HPGD block: inhibitors of human 15-hydroxyprostaglandin dehydrogenase (HPGD); P15428; purified HPGD, NADH fluorescence kinetic, PGE2 substrate; Potency, µM, hits mostly inhibitors; 4.3% of 150,000 active
Target sequence (P15428 whole entry, looked up): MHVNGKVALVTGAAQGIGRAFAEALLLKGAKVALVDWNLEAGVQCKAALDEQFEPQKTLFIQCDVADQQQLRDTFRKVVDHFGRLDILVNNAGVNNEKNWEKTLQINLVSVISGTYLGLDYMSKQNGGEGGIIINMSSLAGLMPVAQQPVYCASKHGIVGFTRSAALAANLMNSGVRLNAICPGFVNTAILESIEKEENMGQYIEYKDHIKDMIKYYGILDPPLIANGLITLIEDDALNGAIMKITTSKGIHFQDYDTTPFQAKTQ
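20 nM HPGD preincubated 15 min at room temperature with compound in 50 mM Tris-HCl pH 8, 0.01% Tween 20. Started with 1 mM NAD+ and 30 uM prostaglandin E2; NADH fluorescence (360/450 nm) read 5 times over 30-s intervals, last minus first.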
IMPase inh: cell-permeable inhibitors of inositol monophosphatase (IMPase) | CHO-M1 cells, IP1 accumulation, HTRF TR-FRET ratio | 120,000 tested, under 10 active | P97697 | inhibition (IP1 accumulation), % at 46.1 µM; active = well fitted curve in the direction sought with a large enough effect in the signal ratio, not every such curve was filed as active; inconclusive = small, poorly fitted or top-dose-only effect, or a change in a side signal; inactive = no such curve, though single readings can be large or run the other way; the % refers to the signal ratio;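 note: cells stimulated with carbachol in lithium chloride buffer; higher means more IMPase inhibition seen as more IP1 and lower FRET ratio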
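Elevated IP1 in lysates lowers TR-FRET signal (665/620 ratio and 620 channel reported). Cells were CHO-M1, given carbachol (50 uM as added) plus 50mM LiCl, pH 7.4, 30 min, 37C; compounds titrated up to 46 uM; AC50 by Hill equation.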
PNC inhibitor: perinucleolar compartment assembly inhibition | 3.1% of 140,000 active | PC3M PTB-GFP, PNC prevalence imaging, 16 h; active compounds read low | activity change (PNC), negative = inhibition, % at 10 µM;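 active = readout at or below -70, meaning at least 70% loss of cells showing the perinucleolar compartment, a nuclear body marking cancer cells; inconclusive = readout between -30 and a set limit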
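Compounds are pinned in duplicate onto adhered PC3M cells stably expressing GFP-tagged PTB and incubated 16 h at 37 C. Cells are then fixed, nuclei stained with Hoechst, and PNC-positive cells counted.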
IMPase Li cell: membrane-permeable IMPase blocker, potentiated with lithium. 0.35% of 210,000 active. AID 1457. Potency, µM (top dose mostly 59.4 µM), actives largely listed as inhibitors. CHO-M1 cells, IP1 TR-FRET (IP-One), carbachol + lithium; active = well fitted inhibition curve with a large enough effect; inconclusive = small, poorly fitted or top-dose-only effect; inactive = no such curve, though single readings can be large or run the other way;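 note: IP1 builds up when IMPase is blocked and the TR-FRET signal falls; nearly all actives have a fitted effect of over 50% in size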
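Steps: plate 2000 CHO-M1 cells per well and culture 16–30 h; add compound and lithium; incubate 30 min, 37C; add d2-IP1 tracer and Eu cryptate anti-IP1 antibody in lysis buffer; read after 10 min at room temperature.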
ALDH1A1 inh: ALDH1A1 (human) enzyme inhibition | P00352 | Purified ALDH1A1, NADH fluorescence, propionaldehyde substrate | Potency, µM (highest dose often 75.3 µM), hits mostly inhibitors | 7.3% of 220,000 active
Target sequence (P00352 whole entry, looked up): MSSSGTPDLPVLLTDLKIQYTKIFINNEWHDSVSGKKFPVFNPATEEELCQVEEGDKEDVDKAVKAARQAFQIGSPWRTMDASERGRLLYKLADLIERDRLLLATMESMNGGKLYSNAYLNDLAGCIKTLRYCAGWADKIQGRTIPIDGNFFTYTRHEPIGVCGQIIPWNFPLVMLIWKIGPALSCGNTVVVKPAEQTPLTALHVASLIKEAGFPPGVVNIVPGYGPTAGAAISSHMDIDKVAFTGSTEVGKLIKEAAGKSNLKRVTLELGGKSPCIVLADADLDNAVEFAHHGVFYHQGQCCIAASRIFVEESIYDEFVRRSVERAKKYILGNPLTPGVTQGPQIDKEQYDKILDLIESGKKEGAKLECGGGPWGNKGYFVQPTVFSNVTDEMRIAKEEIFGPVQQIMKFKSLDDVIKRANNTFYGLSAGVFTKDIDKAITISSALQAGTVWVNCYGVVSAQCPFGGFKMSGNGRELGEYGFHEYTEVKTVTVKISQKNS
Of the large screens only hits and unclear results are named; the others gave an inactive call; ! = not active in a repeat. Sampled rows, rich in hits. Any-hit rate of the full collection: about 11%. Unless noted, calls come from the whole dose curve; as a rule, active = well fitted inhibition curve with a large enough effect (not every such curve was filed as active); inconclusive = small, poorly fitted or top-dose-only effect, or another doubt; inactive = no such curve, though single readings can be large or run the other way.

O=C(c1ccc(-c2ccccc2)cc1)N1CCC(C(=O)N2CCCC2)CC1	HPGD block 16µM
CCOC(=O)C1=C(C)N=c2s/c(=C/c3ccco3)c(=O)n2C1c1cccc(OC)c1 (configuration not stated)	HPGD block 14µM, ALDH1A1 inh 3.5µM
Cc1ccccc1NC(=O)c1sc(NC(=O)COc2ccccc2)c(C#N)c1C	ALDH1A1 inh inconclusive (no result: IMPase inh)
CC(C)Cn1nnnc1S(=O)(=O)CCc1ccccc1	none (no result: IMPase inh, PNC inhibitor)
O=C(CC(c1ccco1)C1CCCCC1=O)c1ccco1 (configuration not stated)	ALDH1A1 inh 25µM
CC1=CS/C(=C(/C#N)C(=O)NCc2ccco2)N1c1ccccc1	none
CCN(CC)S(=O)(=O)c1ccc(N=NC2=C(O)CC(C)(C)CC2=O)cc1	ALDH1A1 inh 2.51µM (no result: IMPase inh)
Cc1ccc(O)c(C(=O)c2cnc3c(c2)CN(CCC(C)C)C(=O)N3)c1	ALDH1A1 inh inconclusive
Cc1ccnc(NS(=O)(=O)c2ccc(NC(=O)C3C4C=CC(C4)C3C(=O)O)cc2)n1 (configuration not stated)	none (no result: HPGD block, IMPase inh, PNC inhibitor, IMPase Li cell)
Cc1c(-c2ccnc3cc(C(=O)O)nn23)cnn1C	ALDH1A1 inh inconclusive (no result: HPGD block, IMPase inh, PNC inhibitor)
Cc1nc2ccccc2n1CC(O)COc1ccc(C(=O)O)cc1 (configuration not stated)	none (no result: HPGD block, PNC inhibitor, IMPase Li cell, ALDH1A1 inh)
CSc1ccccc1NC(=O)COc1ccc(Cl)cc1Cl	PNC inhibitor inconclusive (no result: HPGD block, IMPase Li cell)
Cc1cccc(N2CCN(c3nc4ccccc4n4cnnc34)CC2)c1C	HPGD block inconclusive
CC1=C(C(=O)OCc2ccc(C)cc2)C(c2ccccc2F)CC(=O)N1 (configuration not stated)	none (no result: HPGD block, PNC inhibitor, IMPase Li cell, ALDH1A1 inh)
Cc1cc(C(F)(F)F)c2c(=O)[nH]c(=O)n(Cc3ccccc3)c2n1	HPGD block 10µM
C[C@@H]1C[C@@H]([C@@H](C)CC2CC(=O)NC(=O)C2)C(=O)[C@@H](C)C1	none (no result: IMPase inh, PNC inhibitor)
CCCCCCC1=Cc2cc(OC)c(OC)cc2C(C2(C(=O)OCC)CCCC2=O)O1 (configuration not stated)	none (no result: HPGD block, IMPase inh, PNC inhibitor, IMPase Li cell)
COCCNS(=O)(=O)c1ccccc1	none
Cc1ccc2c(c1)C(C)(C)[C@]1(C)NC(=O)CCN21	ALDH1A1 inh 40µM
O=C(NCCc1ccccn1)c1cccc(S(=O)(=O)N2CCc3ccccc32)c1	ALDH1A1 inh 20µM (no result: HPGD block, IMPase inh, PNC inhibitor)
O=c1[nH]c(-c2ccco2)nc2sc3c(c12)CCCC3	HPGD block inconclusive, PNC inhibitor -116, ALDH1A1 inh inconclusive (no result: IMPase inh)
COC(=O)N1CCC2(CC1)CN(C(=O)Nc1cccc(F)c1)C2	none (no result: IMPase inh, PNC inhibitor)
O=C(COC(=O)c1cccs1)c1ccc2c(c1)OCCO2	HPGD block 16µM, ALDH1A1 inh 18µM
CCOC(=O)N1CCN(C(=O)CN(c2ccc(C)cc2C)S(=O)(=O)c2ccccc2)CC1	none (no result: HPGD block, PNC inhibitor, IMPase Li cell, ALDH1A1 inh)
O=Cc1c(C(=O)O)n(CC(=O)O)c2ccccc12	PNC inhibitor inconclusive
CN1CCN(C(=S)c2ccc(-c3cccc(Cl)c3Cl)o2)CC1	HPGD block 22µM, ALDH1A1 inh inconclusive (no result: IMPase inh)
COc1ccc(C(=O)N(c2ccc(OC)cc2)S(=O)(=O)c2cccs2)cc1	ALDH1A1 inh 5µM (no result: IMPase inh)
CCOc1ccc(OCCCCN(C)C)cc1	ALDH1A1 inh inconclusive
C=CCOc1ccc(C2C(C(=O)c3ccco3)=C(O)C(=O)N2c2nnc(C)s2)cc1 (configuration not stated)	IMPase Li cell 11µM, ALDH1A1 inh inconclusive (no result: HPGD block, IMPase inh, PNC inhibitor)
COc1cc(C2c3c(oc4ccc(F)cc4c3=O)C(=O)N2Cc2ccc3c(c2)OCO3)ccc1O (configuration not stated)	none (no result: HPGD block, PNC inhibitor, IMPase Li cell, ALDH1A1 inh)
CC1CCc2c(C(=O)Nc3ccc(N4CCOCC4)cc3)csc2C1 (configuration not stated)	none (no result: HPGD block, IMPase inh, PNC inhibitor)
CCOc1cccc(C(=O)NC(=S)Nc2ccc(N3CCCC3)cc2)c1	PNC inhibitor inconclusive, ALDH1A1 inh 7.1µM
COc1cc(O)ccc1-c1nc2ccc(Br)cn2c1Nc1ccccc1C	none (no result: HPGD block, PNC inhibitor, IMPase Li cell, ALDH1A1 inh)
Cc1ccc(S(=O)(=O)NCCCN2CCOCC2)cc1C	none
CC(C)(C)c1cc(C(=O)Nc2ccccc2)ccn1	PNC inhibitor -121.7
O=C(/C=C/c1ccc([N+](=O)[O-])cc1)Nc1cccnc1	ALDH1A1 inh 8.9µM
Cc1ccc2cccnc2c1	ALDH1A1 inh inconclusive (no result: IMPase inh, PNC inhibitor)
COc1ccc(OCC(=O)Nc2ccc(Cl)cc2)cc1	ALDH1A1 inh inconclusive (no result: HPGD block, IMPase inh, PNC inhibitor)
CN1CCN(C(c2cccs2)c2nnnn2Cc2ccc(F)cc2)CC1 (configuration not stated)	ALDH1A1 inh inconclusive (no result: HPGD block, IMPase inh, PNC inhibitor)
O=C(CCl)Nc1ccccc1Sc1ccc(Cl)cc1	ALDH1A1 inh 3.98µM
O=[N+]([O-])c1ccc(COc2cccc(CNc3ccc(F)cc3)c2)cc1	IMPase inh inconclusive, PNC inhibitor inconclusive, ALDH1A1 inh 14.1µM
CC(=O)Nc1ccc(NC(=O)CSc2nnc(-c3ccco3)n2Cc2ccco2)cc1	ALDH1A1 inh 20µM
CN(C)CCCOC(=O)COc1ccc(C(C)(C)C)cc1	none (no result: IMPase inh)
O=C(NNC(=O)c1cccnc1SCc1cccc([N+](=O)[O-])c1)c1ccc(F)cc1	PNC inhibitor -87
CCOC(=O)c1c(-c2ccc(C)o2)csc1NC(=O)COC(=O)c1cccs1	HPGD block 22.4µM, PNC inhibitor inconclusive, ALDH1A1 inh 14.1µM
COc1ccc(CNC(=O)c2cnccn2)cc1	none
Cc1c(C(=O)c2no[n+]([O-])c2C(=O)c2cnn(C)c2C)cnn1C	ALDH1A1 inh 0.89µM
COc1ccc(-c2noc(-c3ccc(Cl)cc3[N+](=O)[O-])n2)cc1OC	HPGD block 18µM, PNC inhibitor inconclusive (no result: IMPase inh)
O=C(CN1CCOCC1)Nc1ccc(OCc2ccccc2)cc1	ALDH1A1 inh 12.6µM
N#CCC(=O)Nc1ccc(C(=O)Nc2cccc(S(N)(=O)=O)c2)cc1	none (no result: HPGD block, IMPase inh, PNC inhibitor, IMPase Li cell)
COc1cc(NS(=O)(=O)c2ccc(NC(=S)NC(=O)c3cccs3)cc2)nc(OC)n1	PNC inhibitor inconclusive, ALDH1A1 inh inconclusive
